From PubChem
DT40 TDP1 CPT = DT40-hTDP1 cell growth loss with CPT; Potency, µM (top dose mostly 46.2 µM), for the others: at the highest dose activity change, negative = growth inhibition, most hits filed as inhibitors; hit rate 12% among 420,000; chicken DT40 Tdp1-/-;hTDP1 cells + 20 nM CPT, ATP luminescence, 48 h; AID 686979; also: potency is read from the fitted curve at half-maximal effect; nearly all actives have a fitted effect of over 55% in size
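Chicken DT40 Tdp1-/- cells complemented with human TDP1, 400 cells/well, exposed to compounds plus 20 nM camptothecin for at least 48 h at 37 C; viability read as ATP content by CellTiter-Glo luminescence.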
HT1080 IDH1KD tx = toxicity to HT-1080 IDH1 knockdown cells (counter line). HT-1080 IDH1 knockdown viability, ATP luminescence, 48 h. Potency, µM (titrated, usually from 46.1 µM), for the others: top-dose activity, negative = toxicity, hits mostly cytotoxic. hit rate 2% among 360,000. AID 686971;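 also: potency is read from the fitted curve at half-maximal effect; 0% = DMSO wells and -100% = cell-free medium wells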
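Luminescent ATP read-out (CellTiter-Glo, 10 min at room temperature) after 48 h compound exposure at 37 °C gave viability of IDH1-knockdown HT-1080 cells. Activity was normalised to DMSO and cell-free wells, then fitted as concentration-response curves.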
HT1080NT lethal = kills 2HG-producing HT-1080-NT fibrosarcoma cells. Potency, µM (doses to about 46.1 µM), without a hit: top-dose activity, negative = less viability, usual class: cytotoxic. hit rate 1.6% among 360,000. HT-1080-NT fibrosarcoma viability, CellTiter-Glo ATP luminescence, 48 h;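 also: NT is the 2HG producing partner of a matched IDH1 knockdown line; potency is read from the fitted curve at half-maximal effect; 0% = DMSO-treated cells and -100% = media-only wells without cells; nearly all actives have a fitted effect of over 55% in size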
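Viability of the 2HG-overproducing fibrosarcoma line after 48 hours of compound exposure at 37 degrees C was determined by luminescence with CellTiter-Glo, and concentration-effect curves were then fitted and categorized.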
DT40 TDP1 no CPT = qHTS for Inhibitors of human tyrosyl-DNA phosphodiesterase 1 (TDP1): qHTS in cells in absence of CPT; DT40 Tdp1-/- hTDP1 cells, no CPT, ATP luminescence, 48 h; Potency, µM (top dose mostly 46.2 µM), for the others: top-dose activity change, negative = growth inhibition, usual class: inhibitors; hit rate 15% among 420,000; also: potency is read from the fitted curve at half-maximal effect; nearly all actives have a fitted effect of over 55% in size
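Chicken DT40 Tdp1-/- cells complemented with human TDP1, screened without camptothecin (DMSO vehicle only), 400 cells/well. Compounds pin-transferred, cells incubated at 37 °C for at least 48 hr. Growth read as ATP-dependent luminescence (CellTiter-Glo, 30 min at RT).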
12-LOX inh = blocks human arachidonate 12S-lipoxygenase. P18054. purified 12hLO, xylenol orange hydroperoxide absorbance. Potency, µM (highest dose often 108 µM), for the others: top-dose activity change, negative = inhibition, usual class: inhibitors. hit rate 1.1% among 580,000; also: potency is read from the fitted curve at half-maximal effect
Target sequence (P18054 whole entry, looked up): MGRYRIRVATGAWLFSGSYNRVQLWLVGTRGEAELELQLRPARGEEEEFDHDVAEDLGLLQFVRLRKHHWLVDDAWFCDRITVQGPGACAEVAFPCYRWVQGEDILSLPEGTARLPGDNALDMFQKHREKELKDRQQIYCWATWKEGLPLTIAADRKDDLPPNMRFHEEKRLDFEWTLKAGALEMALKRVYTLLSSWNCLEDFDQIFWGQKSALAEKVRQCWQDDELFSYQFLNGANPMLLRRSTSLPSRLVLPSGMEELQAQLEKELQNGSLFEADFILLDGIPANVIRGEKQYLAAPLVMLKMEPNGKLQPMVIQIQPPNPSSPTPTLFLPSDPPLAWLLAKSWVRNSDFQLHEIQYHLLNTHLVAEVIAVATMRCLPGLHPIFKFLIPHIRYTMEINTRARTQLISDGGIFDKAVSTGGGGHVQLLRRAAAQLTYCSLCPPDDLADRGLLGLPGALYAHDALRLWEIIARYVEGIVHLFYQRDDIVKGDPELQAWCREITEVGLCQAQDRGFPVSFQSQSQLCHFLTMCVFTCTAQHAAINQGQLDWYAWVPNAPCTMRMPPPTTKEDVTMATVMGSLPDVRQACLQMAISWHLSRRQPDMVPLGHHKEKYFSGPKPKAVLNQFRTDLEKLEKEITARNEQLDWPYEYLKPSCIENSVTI
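Purified human 12hLO at 150 nM in 25 mM Hepes, 0.01% Triton X-100, pH 7.0, preincubated 15 min at room temperature with compound. Reaction started with 40 uM arachidonic acid, 30 min at room temperature. Hydroperoxide measured by Fe-xylenol orange, 573/405 nm absorbance ratio.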
IL-1B inflam inh = inflammasome signaling inhibition, IL-1 beta readout | THP-1 LPS/ATP IL-1B secretion, AlphaLISA, 16 h; hits give low values | activity change, % at 57.5 µM | hit rate 4.7% among 360,000; in the data active = activity change below about -50%; inconclusive = mostly about -30% to -49%
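Secreted IL-1B measured by AlphaLISA bead assay after 16 h compound exposure of THP-1 cells; compounds (final up to 57.5 uM) added 1 h before LPS (250 ng/mL) and ATP (1.25 mM) stimulation; lower signal means less secretion.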
Starred values were filed as active, the others as inactive; ? = inconclusive; nt = not tested or not shown; ! = not confirmed by another sample; [ ] = another dose, or the depositor's remark. The full list was thinned out, with hits kept by preference. Unless noted, calls follow the shape of the dose curve; as a rule, active = well fitted curve in the direction sought with a large enough effect; inconclusive = small, poorly fitted or top-dose-only effect, or another doubt; inactive = no such curve, though single readings can be large; an effect the other way counts as inactive or inconclusive. Unless noted, % is scaled to controls: 0 for no effect and ±100 for the full control effect.

SMILES | DT40 TDP1 CPT | HT1080 IDH1KD tx | HT1080NT lethal | DT40 TDP1 no CPT | 12-LOX inh | IL-1B inflam inh
CCCC(C(=O)NC1CCCC1)N(C(=O)c1snc(C(N)=O)c1N)c1ccc(OCC)cc1 (stereo not drawn) | -20% | 0% | 1% | 21µM* | -15% | -59*
Cc1cccc(-c2ccc3ncnc(NCc4cccnc4)c3c2)c1 | nt | nt | nt | nt | 1% | nt
CC(=O)c1ccc(-n2nnnc2SCC(=O)Nc2cccc(NC(=O)c3ccco3)c2)cc1 | ? | ? | -23% | ? | 12% | 17
O=C(/C=C/c1cccs1)Oc1ccc2oc3ccccc3c2c1 | nt | nt | nt | nt | -4% | nt
CCCNC(=O)c1ccc(-c2nc3ccccc3s2)s1 | ? | -4% | -8% | 10µM* | 0% | -10
COc1cc2c(cc1OC)[C@H](C)N(C(=O)c1ccc(F)cc1)CC2 | nt | nt | nt | nt | -17% | nt
CCCc1cc2c(cc1N(C)S(=O)(=O)c1ccccc1)OCO2 | 3.7µM* | -10% | 1% | 3.7µM* | 0% | -18
COc1ccc(NC(=O)/C=N/O)cc1 | 0% | 7% | -13% | 3% | -2% | 20
CCCc1ccc(Oc2cn[nH]c2-c2ccc(O)c(C)c2O)cc1 | 18µM* | ? | ? | ? | ? | -64*
Cc1nc2c(c(C)nn2-c2ccccc2)c(C)c1CCC(=O)NCCc1ccccc1 | 21µM* | nt | nt | 21µM* | 3% | nt
CCCOc1ccc(F)cc1-c1cc(C(=O)Nc2ccc(OC)nc2)[nH]n1 | ? | -2% | 14% | 18µM* | nt | ?
O=C(NC[C@H]1OC[C@@H](NC2CCC2)[C@@H]1O)c1ccccc1 | nt | nt | nt | nt | 17%[176 µM] | nt
CC(C)C1CN(CC2CCC(N)CC2)CCC(=O)N1Cc1ccc(F)cc1 (stereo not drawn) | nt | nt | nt | nt | -19% | nt
Cc1cccc(OCC(=O)Nc2ccc3c(c2)nc(CCN2CCC(C)CC2)n3C)c1 | ? | -16% | -19% | ? | 1% | -64*
CCCCc1c(-c2ccccc2OC)ncn1Cc1c(F)cccc1F | nt | nt | nt | nt | -30% | nt
CCc1cccc(OCC(=O)c2ccc3c(c2)N(CC(=O)NCCCOC)C(=O)CO3)c1 | nt | nt | nt | nt | 39% | nt
COC(=O)/C=C/c1cccc([C@H]2[C@@H]3C=CC[C@@H](C)[C@@H]3C(=O)N2Cc2ccccc2)c1 | 23µM* | -11% | -11% | 16µM* | ? | 9
Cc1[nH]c2ccccc2c1SCc1nnc(SCc2ccccc2)n1C | -15% | ? | -15% | ? | 81% | -57*
O=C(Nc1ccc(OC(F)F)cc1)c1n[nH]c(=O)c2ccccc12 | nt | nt | nt | nt | 64% | nt
CC(C)CN1CC(COCc2ccccc2)Oc2ccccc2S1(=O)=O (stereo not drawn) | 21µM* | -7% | -4% | ? | 3% | -17
COc1ccc(CCNC(=O)Cc2c(C)c3ccc(OC)c(OC)c3oc2=O)cc1 | nt | nt | nt | nt | -10% | nt
Cc1cc(S(=O)(=O)N[C@H]2[C@H]3CCO[C@H]3[C@@H]2N2CCCCC2)n(C)n1 | nt | nt | nt | nt | 9% | nt
COc1ccc(-c2cc(C(=O)N3CCN(c4ccccc4)CC3)no2)cc1 | 18µM*! | ? | -20% | 21µM*! | 1% | -53*
CN(CCC(=O)Nc1ccc(Br)cc1)Cc1ccccc1 | ? | -5% | ? | ? | nt | -62*
Cc1nc(SCC(=O)NC2CCS(=O)(=O)C2)c(C#N)c(C)c1C (stereo not drawn) | 1% | 1% | 1% | -9% | 0% | 0
SMILES | DT40 TDP1 CPT | HT1080 IDH1KD tx | HT1080NT lethal | DT40 TDP1 no CPT | 12-LOX inh | IL-1B inflam inh
Cc1ccc(NC(=O)Cn2c(=O)n(CCCCC(=O)NCc3ccco3)c(=O)c3ccccc32)cc1 | ? | 1% | 0% | 15µM* | 0% | -18
C=CCc1cccc(OC)c1OCCOCCNCCO | -27% | 12% | 10% | -15% | 2.2µM* | -11
O=C(Nc1ccc([N+](=O)[O-])cc1)Nc1ccc(N2CCOCC2)c2nonc12 | 21µM* | 10% | -5% | 23µM* | ? | ?
CCC1CCc2sc(C(=O)NCC3CCCO3)cc2C1 (stereo not drawn) | ? | 20% | -1% | 18µM* | -5% | -17
Cc1csc(NC(=O)CCS(=O)(=O)c2ccc(Br)cc2)n1 | ? | -6% | -2% | 23µM* | 14% | 15
COc1ccc(NC(=O)CN(C)C(=O)c2cccc(S(=O)(=O)N3CCN(Cc4ccccc4)CC3)c2)cc1 | 18µM* | -24% | ? | 12µM* | nt | -17
CCOc1ccccc1NC(=O)CSc1nccn1-c1cccc(C(F)(F)F)c1 | nt | nt | nt | nt | -8% | nt
CC(=O)c1cc(C#N)c(SCC(=O)OC(C)C)nc1C | ? | 0% | 4% | ? | 2% | 11
Cc1ccc(CN(C)C(=O)Cn2c(Cl)nc3c2c(=O)n(C)c(=O)n3C)cc1 | nt | nt | nt | nt | 11% | nt
Clc1ccccc1-c1nnc2sc(-c3ccc(Br)o3)nn12 | -27% | -10% | 1% | -23% | -4% | -52*
COc1ccc2oc(-c3ccccc3)c(C(=O)Nc3ccc(N(C)C(C)=O)cc3)c2c1 | nt | nt | nt | nt | 32% | nt
COc1cc(/C=N/NC(=O)c2cc(-c3ccccc3)sc2N)cc(OC)c1OC | 16µM* | ? | ? | 16µM* | 0% | -72*
CCN1CCN(C(=O)NC2CC(=O)N(c3ccc(OC)cc3)C2)CC1 (stereo not drawn) | 15% | 19% | ? | 16% | -2% | -69*
NS(=O)(=O)c1cccc2nsnc12 | nt | nt | nt | nt | 11% | nt
CCC(NC(=O)c1cc(OC)ccc1OC1CCN(C(C)=O)CC1)c1ccc(F)cc1 (stereo not drawn) | nt | nt | nt | nt | 52% | nt
